Reference: PubChem BioAssay (NCATS)
“And” between values parts separate entries of the source, which are not always exact repeats. Equal values may be shown once. Results filed as inconclusive are left out. A number with no mark means an inactive call. The source made the active and inactive calls. Calls come from the whole dose curve; as a rule, active = well fitted curve in the direction sought with a large enough effect; inconclusive = small, poorly fitted or top-dose-only effect, or another doubt; inactive = no such curve, though single readings can be large or run the other way.
% is set by controls: 0 for no effect and ±100 for the full control effect; potency is the fitted concentration of half-maximal effect.

Assay: qHTS Assay for Identifying Gametocytocidal Compounds (AID 743244);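 for max response: actives lower the fluorescent signal which means gametocytes are killed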
Settings: P. falciparum 3D7 stage III-V gametocytes, alamarBlue, 72 h; max response: active compounds read low
Description: Malaria cases and deaths have dropped 50% in 29 countries since 2000 due to the combined effects of long-lasting insecticidal bednets, indoor residual spraying, and artemisinin-based combination therapies (ACTs). This success has raised hopes for malaria eradication and consequently stimulated interest in developing new reagents that block gametocyte transmission such as novel and safe gametocytocidal drugs. However, previous drug development efforts have focused primarily on the asexual parasites that cause symptoms, but not malaria transmission. Consequently, patients can remain infectious for weeks after the clearance of asexual parasites and clinical symptoms. To be transmitted from person to person via a mosquito, the parasites must switch from asexual to sexual development and produce male and female gametocytes. Malaria gametocytes consist of five stages (I, II, III, IV and V). The late stage gametocytes (III, IV and V) are difficult to be cultured in vitro and the long lifespan of mature gametocytes allows them being transmitted from host to mosquitoes unless they are completely eliminated by gametocytocidal agents. To identify gametocytocidal compounds which are capable of killing late stage P. falciparum gametocytes, a high throughput gametocyte viability assay was employed. This assay uses oxidoreduction indicator, alamarBlue, as a general measure of metabolic activity of gametocytes. Within live cells, the nonfluorescent resazurin is reduced to resorufin, a bright red fluorescence dye. Fluorescence decreases upon treatment of gametocytocidal compounds. P. falciparum gametocyte (3D7 strain) was used in this study.
The 1536-well gametocycidal viability assay was based on the previous method of Tanaka et al. Stage III-V gametocytes were tested against three compound libraries, including 4265 compounds from NCGC pharmaceutical collection, 400 from Malaria Box library, and 550 from an internal collection of kinase inhibitors. Briefly, 2.5 ul/well incomplete medium was dispensed into each well of 1,536-well plates using the Multidrop Combi followed by 23 nl compound transferring using the NX-TR Pintool (WAKO Scientific Solutions, San Diego, CA). Then, 2.5 ul/well of gametocytes was dispensed with a seeding density of 20,000 cells/well using the Multidrop Combi. The assay plates were incubated for 72 h at 37C with 5% CO2. After addition of 5 ul/well of 2X AlamarBlue dye (Life Technologies, cat. no. DAL1100), the plates were incubated for 24 h at 37C with 5% CO2 and then were read in a fluorescence detection mode (Ex = 525 nm, Em = 598 nm) on a ViewLux plate reader (PerkinElmer).
CN(C)CCC[C@@]1(c2ccc(F)cc2)OCc2cc(C#N)ccc21 showed a max response of -8.84%. Work on c1ccc(-c2nc[nH]c2-c2ccccc2)cc1 yielded a max response of -4.96%. In the case of CCN1CCCC(OC(=O)C(c2ccccc2)c2ccccc2)C1 (stereo not given), the max response is reported as -3.97%. CC(C)Cn1cnc2c1c(=O)n(C)c(=O)n2C gave a max response of -4.05%. Work on CC1=C(C(=O)O)N2C(=O)[C@@H](NC(=O)[C@H](N)c3ccccc3)[C@H]2SC1 yielded a max response of 2.91%. With NC(=O)C1(N2CCCCC2)CCN(CCCC(=O)c2ccc(F)cc2)CC1 the max response was 6.95%. In the case of CO[C@H]1C=CO[C@@]2(C)Oc3c(C)c(O)c4c(O)c(c(/C=N/N5CCN(C)CC5)c(O)c4c3C2=O)NC(=O)/C(C)=C\C=C[C@H](C)[C@H](O)[C@@H](C)[C@@H](O)[C@@H](C)[C@H](OC(C)=O)[C@@H]1C, the Potency is reported as 15.8 µM (active). NS(=O)(=O)c1ccc(Cl)c(S(N)(=O)=O)c1 showed a max response of -1.41%. For CCN(CC)CCOC(=O)C1(c2ccccc2)CCCC1, the max response was -2.23%. CC(O)Cn1cnc2c1c(=O)n(C)c(=O)n2C (stereo not given) gave a max response of 5.34%. With O=C1C(O)=C(O)C(=O)C(O)=C1O the max response was -3.08%. With O=C(O)Cc1csc(-c2ccc(Cl)cc2)n1 the max response was -4.61%. CCC(Cc1c(I)cc(I)c(N)c1I)C(=O)O (stereo not given) gave a max response of 3.24%. In the case of O=C(NCCc1c[nH]c2ccccc12)c1cccnc1, the max response is reported as -3.02%. For CC(C)n1c(/C=C/[C@@H](O)C[C@@H](O)CC(=O)O)c(-c2ccc(F)cc2)c2ccccc21, the max response was -9.47%. In the case of CCOc1ccccc1OCCN[C@H](C)Cc1ccc(OC)c(S(N)(=O)=O)c1, the max response is reported as 5.89%. With COc1ccc(C(=O)c2ccccc2)c(O)c1 the max response was -10.7%. CCc1oc2ccccc2c1C(=O)c1cc(Br)c(O)c(Br)c1 showed a max response of -6.8%. CC(C)(C)CC(C)(C)c1ccc(O)c(-n2nc3ccccc3n2)c1 showed a max response of -5.06%. For COc1cc(NS(=O)(=O)c2ccc(N)cc2)ncn1, the max response was -7.94%. In the case of C[C@]12CCC(=O)C=C1C=C[C@@H]1[C@@H]2CC[C@@]2(C)[C@H]1CC[C@@]21CCC(=O)O1, the max response is reported as 1.8%. CCOCCn1c(N2CCCN(C)CC2)nc2ccccc21 gave a max response of -5.27%. C#C[C@]1(O)CC[C@H]2[C@@H]3[C@H](C)CC4=C(CCC(=O)C4)[C@H]3CC[C@@]21C gave a max response of -5.37%. Compound Cc1cc(NS(=O)(=O)c2ccc(N)cc2)nc(C)n1 has a max response of 18.7%. For CC(C)Nc1cccnc1N1CCN(C(=O)c2cc3cc(NS(C)(=O)=O)ccc3[nH]2)CC1, the max response was -8.7%. For CCCCCCCCNC(C)C(O)c1ccc(SC(C)C)cc1 (stereo not given), the Potency was 2.51 µM (active). In the case of Cc1ncc(CO)c(C=O)c1O, the max response is reported as -3.85%. Work on O=C(O)P(=O)(O)O yielded a max response of 10.4%. Compound Cc1c[nH]c2ccccc12 has a max response of 0.215%. Work on Nc1nc(N)c(-c2ccccc2)s1 yielded a max response of -3.45%. For NC(N)=NCc1cccc(I)c1, the max response was 10% and 7.9%. For CC(=O)Nc1ccc(OC(=O)c2ccccc2OC(C)=O)cc1, the max response was 12.6%. FC(F)(F)C(F)(F)C(F)(F)C(F)(F)C(F)(F)C(F)(F)C(F)(F)C(F)(F)Br gave a max response of 5.68%. C#C[C@]1(O)CC[C@H]2[C@@H]3CCC4=CC(=O)CC[C@@H]4[C@H]3CC[C@@]21CC showed a max response of 6.28%. With CCC1NC(=O)c2cc(S(N)(=O)=O)c(Cl)cc2N1 (stereo not given) the max response was 5.58%. In the case of CC(C)(C)NC[C@H](O)COc1cccc2c1CCCC2=O, the max response is reported as -0.406%. For FC1(F)C(F)(F)C(F)(F)C2(F)C(F)(F)C(F)(F)C(F)(F)C(F)(F)C2(F)C1(F)F (stereo not given), the max response was -4.02%. For CN1CCN(CCC(=O)N2c3ccccc3Sc3ccc(C(F)(F)F)cc32)CC1, the max response was 2.75%. With CC1CCc2c(N3CCC(O)CC3)c(F)cc3c(=O)c(C(=O)O)cn1c23 (stereo not given) the max response was 21.4%. CC(C)=CCOc1ccc(/C=C/C(=O)c2ccc(OCC=C(C)C)cc2OCC(=O)O)cc1 gave a max response of 2.6%.
